Inconclusive results are not listed. A number with no mark means an inactive call. Calls follow the shape of the dose curve; as a rule, active = well fitted inhibition curve with a large enough effect; inconclusive = small, poorly fitted or top-dose-only effect; inactive = no such curve, though single readings can be large or run the other way.
Assay: Primary qHTS for small molecule stabilizers of the endoplasmic reticulum resident proteome: Secreted ER Calcium Modulated Protein (SERCaMP) assay (AID 1508630)
Conditions: SH-SY5Y GLuc-SERCaMP (Gaussia luciferase released on ER calcium loss) secretion, thapsigargin, luminescence; series mostly up to 38.4 µM; activity change, negative = inhibition: at the top concentration
From the text: Assay Provider: Brandon K. Harvey Ph.D.
National Institute on Drug Abuse, National Institutes of Health, Baltimore, MD
Endoplasmic reticulum (ER) dysregulation is associated with human pathologies including neurodegenerative, cardiovascular, muscular, and diabetic conditions. Maintenance of ER calcium is critical for functions of the ER and its depletion can lead to loss of ER resident proteins, in a process termed exodosis. Therapeutic compounds capable of attenuating the redistribution of ER proteins under pathological conditions may slow or stop disease progression. To identify such compounds, we performed a quantitative high-throughput screen (qHTS) using the SERCaMP assay, which monitors secretion of ER resident proteins triggered by calcium depletion.
SERCaMP was initially developed as a reporter of ER calcium homeostasis using a Gaussia luciferase with a modified signal peptide and carboxy-terminus (GLuc-SERCaMP), modifications that confer secretion of the reporter in response to ER calcium depletion (Henderson et al., 2014). The assay was used to screen 9,501 compounds, including a collection of drugs approved by the FDA (US), EMA (EU), NHI (Japan), and HC (Canada) regulatory agencies (Huang et al., 2011). Since the SERCaMP reporter reflects the exodosis phenomenon (Trychta et al., 2018a), compounds identified in the screen have the potential to prevent exodosis by different mechanisms such as stabilizing ER calcium or augmenting ERS retrieval.
1. Henderson, M.J., Wires, E.S., Trychta, K.A., Richie, C.T., and Harvey, B.K. (2014). SERCaMP: a carboxy-terminal protein modification that enables monitoring of ER calcium homeostasis. Mol Biol Cell 25, 2828-2839.
2. Huang, R., Southall, N., Wang, Y., Yasgar, A., Shinn, P., Jadhav, A., Nguyen, D.T., and Austin, C.P. (2011). The NCGC pharmaceutical collection: a comprehensive resource of clinically approved drugs enabling repurposing and chemical genomics. Sci Transl Med 3, 80ps16.
3. Trychta, K.A., Back, S., Henderson, M.J., and Harvey, B.K. (2018a). KDEL Receptors Are Differentially Regulated to Maintain the ER Proteome under Calcium Deficiency. Cell Rep 25, 1829-1840 e1826.
SEQUENCE No. (1, 2, 3, etc.); […] (e.g., Cells, Incubation, Reagent, etc.); VALUE and DESCRIPTION.
1; Reagent; 5 uL; 1000 SH-SY5Y cells per wells
3; Compound; 23 nL; Control inhibitor / compound library
5; Reagent; 100 nM; Thapsigargin
7; Reagent; 1 uL; 0.5x coelenterazine
8; Detection; Luminescence; ViewLux imaging system
NOTES (numbers refer to sequence above)
1; SH-SY5Y human neuroblastoma cells stably expressing GLuc-SERCaMP (SH-SY5Y-GLuc-ASARTDL) cells were seeded in 1,536 well white tissue culture treated plates (Corning, Cat# 7464) in DMEM-high glucose-sodium pyruvate (ThermoFisher Scientific, Cat #10569) supplemented with 10% bovine growth serum (Hyclone), 10 U/ml penicillin (Gibco), 10 ug/ml streptomycin (Gibco), and 20 mM HEPES.
2; Assay plates were incubated for 5 hour at 37C in a humidified incubator containing 5% CO2.
3; qHTS libraries (23 nl, final concentrations of 1.53 uM, 7.67 uM, 38.3 uM) or controls (neutral control: DMSO, positive control: dantrolene) were added using a Kalypsis pin-tool Robotic System equipped with 1536 pinheads.
4; Cells were then incubated for 16 hours at 37C, 5% CO2.
5; Thapsigargin was added at 100 nM to deplete ER calcium stores.
6; Cells were incubated for 4 hour (37 °C, 5% CO2)
7; Gaussia luciferase in the medium was measured by adding 1 ul of 0.5x coelenterazine (final concentration 0.07x) prepared in Gaussia Luciferase Glow Assay Buffer (Pierce), without addition of the Cell Lysis Buffer Reagent.
8; Luminescence was measured using a ViewLux […] CCD imaging system (Perkin Elmer) equipped with clear filters. […] The same controls were also used for the calculation of the Z' factor, a measure of assay quality control, as previously described (Zhang et al., 1999). […]
With CN1CCN(c2ncc3nc(CCc4ccccc4)c(=O)n(C4CC4)c3n2)CC1 the “activity change, negative = inhibition” value was -24.3%. In the case of O=C(Nc1ccccc1)N1CC2(CCN(C(=O)c3ccco3)CC2)C1, the “activity change, negative = inhibition” value is reported as 44.4%. With CC(C)CN1CC[C@@]2(CCCN(C(=O)c3cnccn3)C2)C1 the “activity change, negative = inhibition” value was 8.6%. In the case of NCCn1c(=O)c(CCc2ccccc2)nc2cncnc21, the “activity change, negative = inhibition” value is reported as 49.9%. For COc1ccc(NC(=O)N2CCCC3(CCNCC3)C2)cc1, the “activity change, negative = inhibition” value was -24.2%. With CCNc1ncc2nc(-c3cccs3)c(=O)n(C)c2n1 the “activity change, negative = inhibition” value was -4.71%. With COc1ccc(C(=O)N2CCC3(CCN(C)CC3)CC2)cc1 the “activity change, negative = inhibition” value was -1.78%. With Cc1cccc(CNc2ccnc(-c3cccnc3)n2)c1 the “activity change, negative = inhibition” value was -21.9%. In the case of O=c1c(-c2ccc(F)cc2)nc2cnc(N3CCOCC3)nc2n1Cc1cccs1, the “activity change, negative = inhibition” value is reported as 9.7%. With CNc1ncncc1-c1ccccc1OC the “activity change, negative = inhibition” value was -25.5%. For CS(=O)(=O)N1CCC[C@@]2(CCN(c3ccccn3)C2)C1, the “activity change, negative = inhibition” value was 16.9%. For Cc1nc2cnc(OCc3ccccc3)nc2n(C)c1=O, the “activity change, negative = inhibition” value was 3.48%. For COc1ccc(-c2nc3cnc(N4CCOCC4)nc3n(C[C@H]3CCCO3)c2=O)cc1, the “activity change, negative = inhibition” value was 29.1%. With O=C(c1cnccn1)N1CCC[C@@]2(CCN(c3ncccn3)C2)C1 the “activity change, negative = inhibition” value was 19.8%. With COc1ccccc1CN1CC[C@@]2(CCCN(S(C)(=O)=O)C2)C1 the “activity change, negative = inhibition” value was 9.09%. For CN(C)c1ccc(-c2ccc3ncnc(N4CCNCC4)c3c2)cc1, the “activity change, negative = inhibition” value was 15.5%. With COc1cc2c(cc1OC)C1N(CC2)C(=O)CCC12C(=O)CCCC2=O (stereo not given) the “activity change, negative = inhibition” value was -9.54%. For COc1ccc(NC(=O)N2CC[C@@]3(CCCN(C(=O)c4csnn4)C3)C2)cc1, the “activity change, negative = inhibition” value was 18.1%. For N#Cc1ccccc1-c1nc(NCCN2CCOCC2)c2ccccc2n1, the “activity change, negative = inhibition” value was 6.45%. In the case of O=C(O)C1CC[C@@](C(=O)O)(c2ccccc2)c2ccccc21 (stereo not given in full), the “activity change, negative = inhibition” value is reported as -18.4%. For O=C(NC[C@H](O)c1ccccc1)c1ccccc1, the “activity change, negative = inhibition” value was 26.3%. For CN(C)c1ncc2nc(-c3ccccc3)c(=O)n(Cc3ccc(F)cc3)c2n1, the “activity change, negative = inhibition” value was 1.6%. With O=C(O)C1CCC[C@@H]2[C@@H]3CC(CN12)[C@@H]1CCCCN1C3 (stereo not given in full) the “activity change, negative = inhibition” value was 39.3%. For CC(C)NC(=O)N1CCC2(CC1)CCN(C(=O)c1cccc(F)c1)CC2, the “activity change, negative = inhibition” value was 24.2%. With CS(=O)(=O)Nc1cccc(-c2nccc(NCc3ccccc3)n2)c1 the “activity change, negative = inhibition” value was 1.44%. For O=C(Nc1cccc(F)c1)N1CCCC2(CCN(C(=O)c3ccncc3)CC2)C1, the “activity change, negative = inhibition” value was 7.49%. With O=c1c(-c2cccs2)nc2cnc(N3CCOCC3)nc2n1Cc1ccc(F)cc1 the “activity change, negative = inhibition” value was -5.89%. In the case of c1csc(CNc2cc(-c3ccoc3)ncn2)c1, the “activity change, negative = inhibition” value is reported as -5.17%. In the case of CN(C)c1ncc2nc(-c3ccccc3)c(=O)n(-c3ccccc3)c2n1, the “activity change, negative = inhibition” value is reported as 20.5%. For CC(=O)OC[C@@]12C(=O)[C@@H](O)[C@@H](C)[C@]3(C[C@@H](c4ccoc4)O[C@@H]3OC(C)=O)[C@H]1CCC[C@]21CO1, the “activity change, negative = inhibition” value was -3.64%. For CC(C)NC(=O)N1CC[C@@]2(CCCN(C(=O)c3cccn3C)C2)C1, the “activity change, negative = inhibition” value was 45.5%. For O=C(c1cc(C(F)(F)F)cc(C(F)(F)F)c1)N1CCC2(CCCN(Cc3nccs3)C2)CC1, the “activity change, negative = inhibition” value was -7.66%. In the case of c1cncc(CNc2ncncc2-c2ccc3c(c2)OCO3)c1, the “activity change, negative = inhibition” value is reported as 38.9%. In the case of O=C(Nc1ccccc1)N1CC[C@@]2(CCCN(C(=O)c3ccco3)C2)C1, the “activity change, negative = inhibition” value is reported as 49.2%. In the case of COc1cc2c(cc1OC)C(C(=O)c1ccc(OC)c(OC)c1O)=NCC2, the “activity change, negative = inhibition” value is reported as 9.09%. In the case of Cn1c(=O)c(-c2ccc(Cl)cc2)nc2cnc(Oc3cccc(Cl)c3)nc21, the “activity change, negative = inhibition” value is reported as 13.1%. In the case of Cc1cnc(CNc2ncncc2-c2cccnc2)cn1, the “activity change, negative = inhibition” value is reported as -15.8%. In the case of O=C1CCCC2[C@@H]3CCC[N@+]4([O-])CCC[C@H](CN12)C34 (stereo not given in full), the “activity change, negative = inhibition” value is reported as -12.8%. With O=c1c(-c2cc(F)cc(F)c2)nc2cnc(N3CCOCC3)nc2n1C[C@H]1CCCO1 the “activity change, negative = inhibition” value was -11.6%. In the case of COc1cccc(Nc2ncc3nc(C)c(=O)n(CCc4ccccc4)c3n2)c1, the “activity change, negative = inhibition” value is reported as -28.3%.

— PubChem BioAssay (NCATS)
% is scaled to controls: 0 for no effect and ±100 for the full control effect.
